# According to the supplement of paper PMC8728848:
# This is one part of a sample in which the strongest signals are shown more often than they occur.
# What was measured:
# Experiment in all cases: glycan array binding signal (z-score within array); higher = stronger binding
# Settings in all cases: glycan notation: IUPAC condensed, linker removed
# [1] = tested on: Neu5Ac(a2-8)Neu5Ac(a2-3)Gal(b1-3)GalNAc(b1-4)[Neu5Ac(a2-3)]Gal(b1-4)Glc
# Summary of the method: (§1)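 Negative Z-scores can be read as non-binding. The Z-score is calculated within each array and then averaged across arrays of one protein sequence at different concentrations or buffers and across linkers. Arrays, 3228 in all, were curated from the Consortium for Functional Glycomics database and kept only where the protein sequence was available.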
# [2] = tested on: Neu5Ac(a2-6)Gal(b1-4)GlcNAc(b1-3)[Neu5Ac(a2-6)Gal(b1-4)GlcNAc(b1-6)]GalNAc
# Summary of the method: as §1
# [3] = tested on: Neu5Ac(a2-6)Gal(b1-4)GlcNAc6S
# Summary of the method: as §1
# Neu5Ac(a2-6)Gal = tested on: Neu5Ac(a2-6)Gal
# Summary of the method: as §1
# [4] = tested on: Neu5Ac(a2-6)Gal(b1-4)GlcNAc(b1-6)[Gal(b1-3)GlcNAc(b1-3)]Gal(b1-4)Glc
# Summary of the method: as §1
# [5] = tested on: Neu5Ac(a2-6)Gal(b1-4)GlcNAc
# Summary of the method: as §1
# [6] = tested on: Neu5Ac(a2-6)GalNAc(b1-4)GlcNAc
# Summary of the method: as §1
# [7] = tested on: Neu5Ac(a2-6)GlcNAc(b1-4)GlcNAc
# Summary of the method: as §1
# [8] = tested on: Neu5Ac(a2-8)Neu5Ac(a2-3)Gal(b1-3)GalNAc(b1-4)[Neu5Ac(a2-8)Neu5Ac(a2-3)]Gal(b1-4)Glc
# Summary of the method: as §1
# [9] = tested on: Neu5Ac(a2-8)Neu5Ac(a2-3)Gal(b1-4)GlcNAc
# Summary of the method: as §1
substance,measurement,setting,value
"MIC3-MAR5 (Eimeria tenella), B6VCV4",glycan array binding signal (z-score),[1],3.86
AgI/II Vhelical-GFP (Streptococcus mutans),glycan array binding signal (z-score),[2],-0.298
same,glycan array binding signal (z-score),[3],-0.076
same,glycan array binding signal (z-score),Neu5Ac(a2-6)Gal,-0.257
same,glycan array binding signal (z-score),[1],-0.253
"MIC3-MAR1b (Eimeria tenella), B6VCV4",glycan array binding signal (z-score),[4],1.38
Epa22,glycan array binding signal (z-score),[4],0.104
same,glycan array binding signal (z-score),[5],-0.607
same,glycan array binding signal (z-score),[6],-0.394
same,glycan array binding signal (z-score),[7],-0.046
"BambL (Burhholderia ambifaria), Q0B4G1",glycan array binding signal (z-score),[8],-0.308
LcI (Legionella pneumophila),glycan array binding signal (z-score),[6],-0.669
AgI/IIC123-GFP (Streptococcus mutans),glycan array binding signal (z-score),[9],-0.506
"SpGH101 (Streptococcus pneumoniae), Q8DR60",glycan array binding signal (z-score),[5],-0.172
Actinohivin (Actinomycete K97),glycan array binding signal (z-score),[3],-0.199
same,glycan array binding signal (z-score),[6],-0.197
same,glycan array binding signal (z-score),Neu5Ac(a2-6)Gal,-0.147
